Screening results as filed in PubChem BioAssay.
MCF10A rerep: A quantitative high throughput screen for small molecules that induce DNA re-replication in MCF 10a normal breast cells. actives 2.9% (n = 350,000). AID 624296, 2012. Potency, µM (titrated, usually from 46.1 µM), without a hit: top-dose activity, positive = re-replication, most hits filed as activators. MCF 10A DNA re-replication, Hoechst nuclear intensity, 48 h; further: % of control where 0% means no effect; nearly all actives have a fitted effect of over 50% in size
PINK1 expr mod: A Quantitative High throughput Screen to Identify Chemical Modulators of PINK1 Expression. PINK1 immunofluorescence, high-content cytometry, 24 h. Potency, µM (titrated, usually from 76.6 µM), for the others: top-dose activation (PINK1 increase), actives largely listed as activators. actives 0.2% (n = 410,000); active means well fitted activation curve with a large enough effect; inconclusive means small, poorly fitted or top-dose-only effect; cell line not stated here; further: % of control where 0% means no effect; nearly all actives have a fitted effect of over 65% in size
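Measures PINK1 amount and localization on or inside mitochondria by immunofluorescence. Stable cells get compounds at 5 concentrations for 24 hours before fixation and staining; CCCP controls included.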
KB-V1 cytotox: qHTS assay for MDR1-selective chemotherapeutics: Primary screen using the drug-selected MDR subline cells KB-V1; KB-V1 MDR cells viability, CellTiter-Glo, 72 h; Potency, µM (titrated, usually from 46.1 µM), usual class: cytotoxic; actives 3.4% (n = 400,000); AID 1347076, 2019; further: on the % scale 0 is the no-effect control and ±100 the full control effect; nearly all actives have a fitted effect of over 60% in size
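Compound-treated KB-V1 multidrug-resistant cells, 72 h, 37 degrees C; viability by CellTiter-Glo. Fitted qHTS curves give the values.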
KB-3-1 tox: qHTS assay for MDR1-selective chemotherapeutics: Primary screen using the parental adenocarcinoma cell KB-3-1; KB-3-1 viability, CellTiter-Glo ATP luminescence, 72 h; Potency, µM (series often up to 46.1 µM), hits mostly cytotoxic; actives 1.4% (n = 400,000); further: on the % scale 0 is the no-effect control and ±100 the full control effect; nearly all actives have a fitted effect of over 60% in size
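Viability of parental KB-3-1 cells, measured by CellTiter-Glo luminescence, followed a 72 h incubation at 37 °C with pinned compounds in phenol-red-free DMEM containing 10% FBS.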
SW480 rerep: A quantitative high throughput screen for small molecules that induce DNA re-replication in SW480 colon adenocarcinoma cells; actives 1.8% (n = 340,000); SW480 DNA re-replication, Hoechst DNA content imaging, 48 h; Potency, µM (doses to about 46.1 µM), inactives show top-dose re-replication activation, actives largely listed as activators; further: % of control where 0% means no effect; nearly all actives have a fitted effect of over 55% in size
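First, 250 cells per well were seeded. Next, compound or vehicle (23 nL) was pinned in, plates sat 48 hr at 37 C. Finally Hoechst was added for 40 min before fluorescence scanning.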
* hit, by the source's call; i = inactive; ? = inconclusive; nt = not tested or not shown; ! = a repeat was not active; [ ] = dose if it differs, or a comment. Most compounds without a hit are left out; they make up all but 6.7% or so of the library. Unless noted, the call rests on the fitted dose curve; in most records, active means well fitted curve in the direction sought with a large enough effect; inconclusive means small, poorly fitted or top-dose-only effect, or another doubt; inactive means no such curve, though single readings can be large; an effect the other way counts as inactive or inconclusive. Potency means the concentration at half of the fitted maximal effect.

SMILES | MCF10A rerep | PINK1 expr mod | KB-V1 cytotox | KB-3-1 tox | SW480 rerep
Cc1cc(C)cc(NC(=O)N2CCC(C(N)=O)(N3CCCCC3)CC2)c1 | nt | 3.2% | i | i | nt
Cc1c(C(=O)NCc2ccco2)cnn1-c1ncc2c(n1)-c1ccccc1CC2 | nt | -1.1% | nt | nt | nt
O=[N+]([O-])c1cccc(CP(=O)(c2ccccc2)c2ccccc2)c1 | 12.3% | 6.1% | 20.6µM* | i | 1.6%
O=C1N(c2ccccc2C(F)(F)F)O[C@]1(c1ccccc1)C1CCCCC1 | 18.4µM* | 0.4% | i | i | 13µM*
CCOC(=O)c1c(C)[nH]c(C(=O)COC(=O)C2CC(=O)N(Cc3ccccc3)C2)c1C (configuration not stated) | -0.6% | -2.7% | 3.26µM* | i | -15.7%
O=C1Nc2ccccc2Oc2cc([N+](=O)[O-])cc(Oc3ccccc3)c21 | ? | 15.3% | i | i | 15.5%
CCOC(=O)c1c(C)[nH]c(-c2csc(C)n2)c1C | 2.0% | 3.3% | ? | i | -1.9%
CCC(c1nnc(SCC(=O)Nc2ccc(C(=O)N(C)C)cc2)n1Cc1ccccc1)N(C)C (configuration not stated) | -5.7% | 0.1% | i | i | 9.9%
N#C/C(=N\Nc1ccc([N+](=O)[O-])cc1)C(N)=S | ? | 25.1µM* | ? | ? | -9.2%
Cc1ccc(NC(=O)c2cc3nc(-c4ccc5c(c4)OCO5)cc(C(F)(F)F)n3n2)cc1Cl | nt | 4.0% | i | i | nt
CC(C)c1ccc(C(=O)Nc2ccc(N3CCOCC3)cc2)cc1 | 23.1µM* | 13.2% | i | ? | ?
NS(=O)(=O)c1ccc(N2C(=O)C(=O)/C(=C(/O)c3ccccc3)C2c2ccc(Cl)cc2)cc1 (configuration not stated) | 1.4% | -0.2% | i | i | -6.1%
COc1cc2c(O)c3c(c(-c4ccc5c(c4)OCO5)c2cc1OC)C(=O)OC3 | ? | 3.7% | 4.61µM* | 14.6µM* | 23.1µM*
CCC(Sc1ncnc2sc3c(c12)CCCC3)C(=O)OCC(C)C (configuration not stated) | nt | -1.2% | i | i | nt
Cc1c2c(cc3c1[nH]c1ccccc13)C=NCC2 | 20.6µM* | -3.0% | ? | ? | ?
CC1=C(C(=O)OCc2ccccc2)C(c2cccc([N+](=O)[O-])c2)NC(=O)N1C (configuration not stated) | 0.82µM* | -0.4% | ? | i | -59.2%
Cc1cccc(/C=C/c2onc(C)c2S(=O)(=O)N2CCC(C(=O)N3CCCCCC3)CC2)c1 | 3.6% | 2.9% | i | i | ?
O=C(CNC(=O)c1ccc(F)cc1)N/N=C/c1cc(Br)ccc1OC(=O)/C=C/c1ccco1 | ? | 3.0% | i | ? | ?
Cc1cccc(C)c1NC(=O)C1(C)CSCC(=O)N1CCCN1CCOCC1 (configuration not stated) | nt | nt | i | i | nt
O=S(=O)(Nc1nc2ccccc2nc1Cl)c1cccc(C(F)(F)F)c1 | 16.4µM* | ? | i | i | -2.8%
Fc1cccc(-n2ncc3c2ncn2nc(Cc4ccccc4)nc32)c1 | nt | 0.2% | nt | nt | nt
NC(=S)N=Nc1c(O)n(CCCl)c2ccc(Cl)cc12 | -2.6% | 2.3% | 13µM* | ? | 12.7%
N#CCCn1c(=O)c(-c2ccccc2)nc2cnc(N3CCNCC3)nc21 | nt | -0.2% | nt | nt | nt
COc1cccc(S(=O)(=O)Nc2cccc(C(=O)N3CCCCCC3)c2)c1 | 10.3% | -1.1% | 14.6µM* | i | -37.1%
COc1ccccc1CNC(=O)c1cn(C)c2ccc(S(=O)(=O)N3CCC(C)CC3)cc2c1=O | nt | 4.7% | i | i | nt
SMILES | MCF10A rerep | PINK1 expr mod | KB-V1 cytotox | KB-3-1 tox | SW480 rerep
COc1ccc(Cl)cc1C(Nc1cccnc1)c1ccc2cccnc2c1O (configuration not stated) | ? | 7.4% | ? | ? | 7.31µM*
Cc1cccn2c(=O)c3cc(C(=O)NCC4CCCO4)c(=N)n(CC4CCCO4)c3nc12 (configuration not stated) | 4.61µM* | 0.1% | i | i | 3.66µM*
Cc1ccc2sc(C)cc(=O)c2c1 | 2.7% | 0.9% | i | i | -3.9%
O=C(NC1CCCCC1)C1CCN(S(=O)(=O)N2CCCCCC2)CC1 | 0.1% | 2.7%[38.3 µM] | 16.4µM* | i | 1.5%
COc1cc(/C=N/N=C(/N)c2nonc2N)cc(Br)c1OCc1ccccc1C | 13µM* | 5.4% | i | i | 1.4%
CCn1c(=O)c(C(=O)Nc2ncccc2C)c(O)c2ccccc21 | 15.6% | 3.5% | 4.61µM* | ? | 24.2%
O=C(C[n+]1ccnc2ccccc21)c1ccc(Br)cc1 | nt | nt | i | i | nt
CC1CCc2c(sc3nc(C(C)(C)C)nc(N4CCN(C(=O)CCl)CC4)c23)C1 (configuration not stated) | 14.6µM* | -0.9% | ? | ? | 5.17µM*
COc1ccccc1NC(=S)N/N=C/c1ccc(O)cc1 | 16.8% | 0.0% | 20.6µM* | ? | 0.7%
CCN(c1ccccc1)S(=O)(=O)c1ccc(C(=O)Nc2nnc(-c3ccco3)o2)cc1 | 7.6% | 3.4% | i | i | 23.1µM*
CCOC(=O)CCc1c(C)c2ccc(O)cc2oc1=O | -11.2% | -0.1% | i | i | -2.4%
COc1ccc(NC2=NC3(CCCCC3)N=C(N)N2)cc1 | 0.0% | 1.2% | i | i | -2.4%[9.22 µM]
OC(c1cc(-c2ccc(C(F)(F)F)cc2)nc(C(F)(F)F)c1)C1CCCCN1 (configuration not stated) | 23.1µM* | -1.5% | i | i | ?
CC1CCC(NC(=O)COC(=O)c2cccnc2Cl)CC1 (configuration not stated) | 1.8% | -0.9% | ? | i | -9.6%
CCCc1cc(=O)n2[nH]c(C)c(-c3ccccc3)c2n1 | ? | -1.1% | ? | ? | -3.8%
COc1ccccc1C(O)c1ncc(-c2cccc(C(F)(F)F)c2)[nH]1 (configuration not stated) | nt | 7.8% | i | i | nt
CC(C)Cn1c(-c2csc3c2CCCC3)n[nH]c1=S | 8.5% | 3.0% | 20.6µM* | i | -8.1%
O=C(CN1CCN(C(=O)C2CCCO2)CC1)Nc1ccc(F)cc1 (configuration not stated) | -8.8% | -0.8% | i | i | -15.0%
CCc1ccc(-n2nnc(-c3nc(-c4cccs4)no3)c2N)cc1 | nt | 0.4% | i | i | nt
